Source: the supplement of paper PMC10849652
Of roughly 7,900 targets only a part is listed; those with a hit were picked by preference. About 0.6% of all pairs of compound and target were hits.

Tests used:
Assay in all cases: log2 fold change, soluble protein after heating vs DMSO (PISA); higher = thermal stabilisation; K562 cells, 10 uM, 30 min; active = over 0.2 and 3.5 SD of the protein, either way, in both replicates (recomputed)
saracatinib = compound: CN1CCN(CCOc2cc(OC3CCOCC3)c3c(Nc4c(Cl)ccc5c4OCO5)ncnc3c2)CC1 [saracatinib]
In short: (§1)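 K562 cells at 2×10^6 cells/mL were exposed to 10 μM compound for 30 min, then aliquots were heated for 3 min across 48°C-58°C, pooled, and extracted in PBS containing 0.5% NP-40 at 4°C. The supernatant after 21,000xg for 90 min was taken as soluble protein and measured by TMTpro 16plex LC-MS/MS with channel sums equalised. Thermal stability is reported relative to control samples, with values from duplicates. Fold changes are given on a log2 scale.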

sotrastaurin = compound: CN1CCN(c2nc(C3=C(c4c[nH]c5ccccc45)C(=O)NC3=O)c3ccccc3n2)CC1 [sotrastaurin]
In short: as §1

alvocidib = compound: CN1CC[C@H](c2c(O)cc(O)c3c(=O)cc(-c4ccccc4Cl)oc23)[C@H](O)C1 [alvocidib]
In short: as §1

Tubastatin A = compound: CN1CCc2c(c3ccccc3n2Cc2ccc(C(=O)NO)cc2)C1 [Tubastatin A]
In short: as §1

[1] = compound: CNC(=O)C1=CC=CC=C1NC2=NC(=NC=C2Cl)NC3=C(C=C(C=C3)N4CCOCC4)OC
In short: as §1

defactinib = compound: CNC(=O)c1ccc(Nc2ncc(C(F)(F)F)c(NCc3nccnc3N(C)S(C)(=O)=O)n2)cc1 [defactinib]
In short: as §1

rucaparib = compound: CNCc1ccc(-c2[nH]c3cc(F)cc4c3c2CCNC4=O)cc1 [rucaparib]
In short: as §1

[2] = compound: CNc1nc(-c2ccc3c(N)n[nH]c3c2)cc(N2C[C@@H](C(=O)NC3CCCCC3)CC[C@H]2C)n1
In short: as §1

encorafenib = compound: COC(=O)N[C@@H](C)CNc1nccc(-c2cn(C(C)C)nc2-c2cc(Cl)cc(NS(C)(=O)=O)c2F)n1 [encorafenib]
In short: as §1

[3] = compound: COC(=O)[C@H](CCSC)NC(=O)C1=C(C=C(C=C1)NC[C@H](CS)N)C2=CC=CC=C2
In short: as §1

filanesib = compound: CON(C)C(=O)N1N=C(c2cc(F)ccc2F)S[C@@]1(CCCN)c1ccccc1 [filanesib]
In short: as §1

zotarolimus = compound: CO[C@H]1C[C@@H]2CC[C@@H](C)[C@@](O)(O2)C(=O)C(=O)N2CCCC[C@H]2C(=O)O[C@H]([C@H](C)C[C@@H]2CC[C@H](n3cnnn3)[C@H](OC)C2)CC(=O)[C@H](C)/C=C(\C)[C@@H](O)[C@@H](OC)C(=O)[C@H](C)C[C@H](C)/C=C/C=C/C=C/1C [zotarolimus]
In short: as §1

idasanutlin = compound: COc1cc(C(=O)O)ccc1NC(=O)[C@@H]1N[C@@H](CC(C)(C)C)[C@](C#N)(c2ccc(Cl)cc2F)[C@H]1c1cccc(Cl)c1F [idasanutlin]
In short: as §1

alisertib = compound: COc1cc(Nc2ncc3c(n2)-c2ccc(Cl)cc2C(c2c(F)cccc2OC)=NC3)ccc1C(=O)O [alisertib]
In short: as §1

gefitinib = compound: COc1cc2ncnc(Nc3ccc(F)c(Cl)c3)c2cc1OCCCN1CCOCC1 [gefitinib]
In short: as §1

[4] = compound: COc1cccc2cc(-c3nc([C@H]4CC[C@H](C(=O)O)CC4)n4ncnc(N)c34)[nH]c12
In short: as §1

pictilisib = compound: CS(=O)(=O)N1CCN(Cc2cc3nc(-c4cccc5[nH]ncc45)nc(N4CCOCC4)c3s2)CC1 [pictilisib]
In short: as §1

[5] = compound: COC1=CC=C(C=C1)CN2C=CC3=C2C=C(C=C3)C(=O)NO
In short: as §1

[6] = compound: COc1cc2nc(-c3cc(F)ccc3O)nc(N[C@@H]3CNC[C@H]3C(C)(C)O)c2cc1OC
In short: as §1

lapatinib = compound: CS(=O)(=O)CCNCc1ccc(-c2ccc3ncnc(Nc4ccc(OCc5cccc(F)c5)c(Cl)c4)c3c2)o1 [lapatinib]
In short: as §1

Measured: log2 fold change

CCNDBP1 (UniProt O95273)
Sequence of UniProt O95273 (O95273 whole entry, looked up): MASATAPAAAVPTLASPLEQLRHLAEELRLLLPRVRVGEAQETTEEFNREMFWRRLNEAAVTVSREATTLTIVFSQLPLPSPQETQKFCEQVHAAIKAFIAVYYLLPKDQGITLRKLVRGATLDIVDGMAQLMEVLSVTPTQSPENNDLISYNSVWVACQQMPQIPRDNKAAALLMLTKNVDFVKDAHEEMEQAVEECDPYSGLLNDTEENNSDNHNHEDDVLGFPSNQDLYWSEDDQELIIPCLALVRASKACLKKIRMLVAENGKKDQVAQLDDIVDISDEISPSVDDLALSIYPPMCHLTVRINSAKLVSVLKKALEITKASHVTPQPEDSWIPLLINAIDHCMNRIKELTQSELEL
active: gefitinib -0.33
inactive: saracatinib 0.078 | sotrastaurin -0.209 | alvocidib -0.007 | Tubastatin A 0.001 | [1] 0.115 | defactinib -0.107 | rucaparib -0.002 | [2] -0.04 | encorafenib 0.062 | [3] -0.027 | filanesib 0.016 | zotarolimus -0.102 | idasanutlin 0.063 | alisertib -0.012 | [4] 0.125 | pictilisib 0.009

CDK17 isoform 2 (UniProt Q00537)
Sequence of UniProt Q00537 (Q00537 whole entry, looked up): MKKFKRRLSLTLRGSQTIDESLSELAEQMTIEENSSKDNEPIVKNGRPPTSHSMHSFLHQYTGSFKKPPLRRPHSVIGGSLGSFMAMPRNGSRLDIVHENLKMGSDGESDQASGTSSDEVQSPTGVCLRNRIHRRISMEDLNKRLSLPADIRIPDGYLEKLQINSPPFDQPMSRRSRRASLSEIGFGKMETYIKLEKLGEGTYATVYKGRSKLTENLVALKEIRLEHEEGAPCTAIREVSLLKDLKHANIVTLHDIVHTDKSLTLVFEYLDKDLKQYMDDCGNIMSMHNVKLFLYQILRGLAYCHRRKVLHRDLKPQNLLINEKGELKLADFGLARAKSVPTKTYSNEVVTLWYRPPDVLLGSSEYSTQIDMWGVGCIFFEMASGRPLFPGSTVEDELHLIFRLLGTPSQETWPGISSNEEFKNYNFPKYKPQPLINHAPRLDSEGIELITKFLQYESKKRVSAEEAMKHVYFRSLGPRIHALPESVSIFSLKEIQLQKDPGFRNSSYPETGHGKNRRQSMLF
inactive: saracatinib 0.008 | sotrastaurin -0.036 | [1] -0.017 | defactinib 0.11 | rucaparib 0.494 | [2] 0.06 | encorafenib -0.027 | [3] 0.014 | [5] -0.031 | filanesib -0.024 | zotarolimus -0.208 | idasanutlin 0.03 | alisertib 0.508 | [6] 0.051 | [4] 0.103 | lapatinib 0.049 | pictilisib 0.158
active: alvocidib 0.602

CDK19 (UniProt Q9BWU1)
Sequence of UniProt Q9BWU1 (Q9BWU1 whole entry, looked up): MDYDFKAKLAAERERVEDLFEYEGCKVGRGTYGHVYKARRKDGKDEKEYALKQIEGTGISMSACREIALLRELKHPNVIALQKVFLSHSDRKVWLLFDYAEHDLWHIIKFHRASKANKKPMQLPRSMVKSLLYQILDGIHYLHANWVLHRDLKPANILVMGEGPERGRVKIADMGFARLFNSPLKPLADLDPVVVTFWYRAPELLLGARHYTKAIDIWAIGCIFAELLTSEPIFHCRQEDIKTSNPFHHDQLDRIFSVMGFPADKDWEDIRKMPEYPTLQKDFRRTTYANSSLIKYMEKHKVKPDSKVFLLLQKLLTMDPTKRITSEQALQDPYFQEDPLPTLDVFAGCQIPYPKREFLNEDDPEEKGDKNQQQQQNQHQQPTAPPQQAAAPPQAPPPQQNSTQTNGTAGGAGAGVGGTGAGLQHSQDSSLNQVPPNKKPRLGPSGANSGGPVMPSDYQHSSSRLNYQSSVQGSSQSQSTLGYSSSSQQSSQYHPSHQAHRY
active: alvocidib 0.585
inactive: saracatinib 0.006 | sotrastaurin 0.035 | Tubastatin A -0.104 | [1] -0.209 | defactinib 0.046 | rucaparib 0.345 | [2] 0.03 | encorafenib -0.086 | [3] -0.005 | filanesib 0.154 | zotarolimus -0.069 | idasanutlin -0.161 | alisertib 0.234 | [6] 0.138 | gefitinib -0.095 | [4] -0.045 | lapatinib -0.192 | pictilisib 0.073

C6orf120 (UniProt Q7Z4R8)
Sequence of UniProt Q7Z4R8 (Q7Z4R8 whole entry, looked up): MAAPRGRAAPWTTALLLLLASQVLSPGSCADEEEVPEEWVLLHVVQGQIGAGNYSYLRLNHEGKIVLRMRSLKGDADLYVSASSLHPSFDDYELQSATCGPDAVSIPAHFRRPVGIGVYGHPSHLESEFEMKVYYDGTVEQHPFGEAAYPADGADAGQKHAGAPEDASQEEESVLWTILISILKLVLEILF
inactive: saracatinib -0.097 | sotrastaurin 0.008 | Tubastatin A 0.041 | [1] -0.145 | defactinib 0.024 | rucaparib 0.127 | [2] 0.041 | encorafenib 0.074 | [3] -0.045 | [5] 0.003 | filanesib -0.053 | [6] -0.135 | gefitinib -0.008 | lapatinib -0.114

CCNC (UniProt P24863)
active: alvocidib 0.6
inactive: saracatinib 0.057 | sotrastaurin -0.057 | [1] 0.008 | defactinib -0.047 | [2] -0.028 | [3] 0.001 | [5] -0.198 | filanesib 0.013 | zotarolimus -0.026 | idasanutlin -0.156 | alisertib -0.036 | [4] 0.013 | pictilisib 0.079

CNOT4 isoform 9 (UniProt O95628)
Sequence of UniProt O95628 (O95628 whole entry, looked up): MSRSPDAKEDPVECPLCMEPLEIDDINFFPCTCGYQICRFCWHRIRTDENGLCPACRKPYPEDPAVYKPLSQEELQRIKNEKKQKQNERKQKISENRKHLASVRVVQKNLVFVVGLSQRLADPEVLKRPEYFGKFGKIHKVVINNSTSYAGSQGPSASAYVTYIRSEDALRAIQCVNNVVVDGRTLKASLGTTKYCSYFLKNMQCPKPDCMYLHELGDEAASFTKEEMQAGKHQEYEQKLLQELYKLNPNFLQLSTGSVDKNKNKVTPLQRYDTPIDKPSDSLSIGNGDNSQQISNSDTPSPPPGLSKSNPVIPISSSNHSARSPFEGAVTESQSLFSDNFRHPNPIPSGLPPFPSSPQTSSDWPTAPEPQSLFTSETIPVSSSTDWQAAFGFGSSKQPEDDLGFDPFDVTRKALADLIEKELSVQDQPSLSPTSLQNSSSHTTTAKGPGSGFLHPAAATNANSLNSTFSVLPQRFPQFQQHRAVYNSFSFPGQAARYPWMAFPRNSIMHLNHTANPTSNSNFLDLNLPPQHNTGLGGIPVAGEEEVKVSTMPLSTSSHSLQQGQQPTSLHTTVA
inactive: saracatinib 0.077 | alvocidib 0 | Tubastatin A -0.027 | [1] 0.187 | defactinib -0.129 | rucaparib -0.057 | [2] -0.021 | encorafenib -0.05 | [3] 0.038 | [5] -0.018 | alisertib 0.018 | [6] 0.106 | gefitinib 0.053 | [4] 0.019 | lapatinib -0.083 | pictilisib 0.045
active: zotarolimus -0.373 | idasanutlin -0.334

CDK16 isoform 2 (UniProt Q00536)
Sequence of UniProt Q00536 (Q00536 whole entry, looked up): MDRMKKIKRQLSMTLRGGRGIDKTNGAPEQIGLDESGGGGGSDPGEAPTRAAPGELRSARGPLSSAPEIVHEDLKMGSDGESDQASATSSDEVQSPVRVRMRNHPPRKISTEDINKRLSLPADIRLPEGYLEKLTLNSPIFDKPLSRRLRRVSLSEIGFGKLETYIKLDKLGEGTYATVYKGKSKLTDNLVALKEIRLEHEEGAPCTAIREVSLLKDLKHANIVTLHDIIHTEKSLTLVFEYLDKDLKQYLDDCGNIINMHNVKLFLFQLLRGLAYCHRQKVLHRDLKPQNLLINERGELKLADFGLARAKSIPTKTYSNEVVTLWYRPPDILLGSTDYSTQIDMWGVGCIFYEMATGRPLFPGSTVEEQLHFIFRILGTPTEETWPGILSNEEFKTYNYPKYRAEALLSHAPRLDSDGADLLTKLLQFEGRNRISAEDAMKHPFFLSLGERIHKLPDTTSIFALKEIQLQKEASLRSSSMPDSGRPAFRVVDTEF
inactive: saracatinib -0.014 | sotrastaurin 0.246 | Tubastatin A 0.014 | [1] 0.027 | defactinib 0.236 | rucaparib 0.278 | [2] -0.102 | encorafenib 0.016 | [3] -0.146 | [5] 0.029 | filanesib 0.021 | zotarolimus -0.028 | idasanutlin -0.036 | alisertib 0.02 | [6] 0.252 | gefitinib -0.086 | [4] 0.037 | lapatinib 0.002

CASP9 (UniProt P55211)
Sequence of UniProt P55211 (P55211 whole entry, looked up): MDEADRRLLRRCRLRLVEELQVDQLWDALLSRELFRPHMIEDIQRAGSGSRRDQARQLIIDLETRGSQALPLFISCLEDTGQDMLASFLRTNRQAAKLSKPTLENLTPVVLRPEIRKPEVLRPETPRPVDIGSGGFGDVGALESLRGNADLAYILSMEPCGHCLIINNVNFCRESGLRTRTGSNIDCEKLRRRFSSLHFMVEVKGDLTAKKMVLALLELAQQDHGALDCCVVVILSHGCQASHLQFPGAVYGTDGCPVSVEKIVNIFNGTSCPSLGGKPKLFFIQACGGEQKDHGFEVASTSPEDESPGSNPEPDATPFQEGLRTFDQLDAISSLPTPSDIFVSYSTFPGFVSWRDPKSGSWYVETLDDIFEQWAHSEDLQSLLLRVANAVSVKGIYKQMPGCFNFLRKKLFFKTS
inactive: saracatinib -0.206 | sotrastaurin -0.25 | alvocidib -0.136 | Tubastatin A 0.098 | defactinib -0.165 | rucaparib 0.161 | [2] -0.051 | encorafenib 0.012 | [3] -0.035 | [5] 0.095 | filanesib 0.169 | zotarolimus -0.043 | idasanutlin -0.008 | [6] 0.02 | gefitinib 0.146 | lapatinib -0.034 | pictilisib -0.019

CCDC82 (UniProt Q8N4S0)
Sequence of UniProt Q8N4S0 (Q8N4S0 whole entry, looked up): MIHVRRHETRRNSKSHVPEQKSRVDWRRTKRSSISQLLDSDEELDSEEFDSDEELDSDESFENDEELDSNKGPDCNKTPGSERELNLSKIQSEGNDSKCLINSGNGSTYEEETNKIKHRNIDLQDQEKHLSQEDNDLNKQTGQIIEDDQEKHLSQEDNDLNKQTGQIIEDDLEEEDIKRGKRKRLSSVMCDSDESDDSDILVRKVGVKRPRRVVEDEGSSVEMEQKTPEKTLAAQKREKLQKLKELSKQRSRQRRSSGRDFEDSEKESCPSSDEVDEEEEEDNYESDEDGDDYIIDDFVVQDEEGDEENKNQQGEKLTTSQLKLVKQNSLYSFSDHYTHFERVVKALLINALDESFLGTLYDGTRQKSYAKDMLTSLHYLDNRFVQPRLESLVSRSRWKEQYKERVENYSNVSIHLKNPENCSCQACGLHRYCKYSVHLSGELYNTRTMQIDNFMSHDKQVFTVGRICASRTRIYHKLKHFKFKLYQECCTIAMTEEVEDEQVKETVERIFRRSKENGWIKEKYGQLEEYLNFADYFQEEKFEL
inactive: saracatinib 0 | alvocidib -0.065 | Tubastatin A 0.102 | [1] 0.03 | defactinib -0.09 | rucaparib -0.069 | [2] -0.139 | encorafenib 0.021 | [3] -0.037 | [5] -0.356 | zotarolimus 0.013 | idasanutlin 0 | alisertib 0.034 | [6] -0.013 | gefitinib 0.052 | [4] -0.102 | lapatinib 0.043

CHPT1 (UniProt Q8WUD6)
Sequence of UniProt Q8WUD6 (Q8WUD6 whole entry, looked up): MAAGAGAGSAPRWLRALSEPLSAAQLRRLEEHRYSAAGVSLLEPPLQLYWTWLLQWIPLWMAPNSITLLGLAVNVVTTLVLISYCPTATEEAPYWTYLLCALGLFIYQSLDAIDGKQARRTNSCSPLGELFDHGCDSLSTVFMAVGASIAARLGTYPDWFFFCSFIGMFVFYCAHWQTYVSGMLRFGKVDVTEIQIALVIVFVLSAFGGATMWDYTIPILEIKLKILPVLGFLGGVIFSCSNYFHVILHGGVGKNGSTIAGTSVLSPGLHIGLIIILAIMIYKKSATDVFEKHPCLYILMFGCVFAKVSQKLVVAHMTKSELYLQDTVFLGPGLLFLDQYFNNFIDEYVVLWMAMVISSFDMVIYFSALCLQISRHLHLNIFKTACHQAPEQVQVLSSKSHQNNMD
inactive: saracatinib -0.066 | sotrastaurin -0.016 | alvocidib -0.118 | Tubastatin A -0.08 | rucaparib -0.069 | [2] 0.034 | encorafenib 0.103 | filanesib -0.345 | zotarolimus -0.017 | idasanutlin -0.018 | alisertib -0.136 | [6] -0.009 | gefitinib 0.013 | [4] -0.015 | lapatinib 0.159 | pictilisib -0.096

CAV2 (UniProt P51636)
Sequence of UniProt P51636 (P51636 whole entry, looked up): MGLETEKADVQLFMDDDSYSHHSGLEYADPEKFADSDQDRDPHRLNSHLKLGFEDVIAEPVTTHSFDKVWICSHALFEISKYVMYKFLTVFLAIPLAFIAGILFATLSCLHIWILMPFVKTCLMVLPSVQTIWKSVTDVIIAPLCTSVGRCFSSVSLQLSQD
inactive: saracatinib -0.006 | sotrastaurin 0.045 | Tubastatin A 0.159 | [1] -0.019 | [2] 0.013 | [5] -0.046 | filanesib 0.131 | idasanutlin 0 | alisertib -0.083 | [6] -0.011 | gefitinib 0.137 | [4] 0.026 | lapatinib -0.018 | pictilisib 0.031

CAB39L (UniProt Q9H9S4)
Sequence of UniProt Q9H9S4 (Q9H9S4 whole entry, looked up): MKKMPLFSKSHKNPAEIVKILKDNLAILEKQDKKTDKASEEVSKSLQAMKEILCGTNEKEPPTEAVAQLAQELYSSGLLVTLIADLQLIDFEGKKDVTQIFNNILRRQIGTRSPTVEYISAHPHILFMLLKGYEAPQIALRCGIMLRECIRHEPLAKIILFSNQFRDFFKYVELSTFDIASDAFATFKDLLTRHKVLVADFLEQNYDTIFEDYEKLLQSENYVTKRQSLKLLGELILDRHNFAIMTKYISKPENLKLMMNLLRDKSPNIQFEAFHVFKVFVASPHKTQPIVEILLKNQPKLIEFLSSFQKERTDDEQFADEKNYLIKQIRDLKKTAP
inactive: saracatinib 0.043 | sotrastaurin -0.213 | Tubastatin A 0.056 | [1] 0.049 | defactinib -0.09 | rucaparib 0.003 | [2] 0.015 | encorafenib -0.144 | [3] 0.043 | [5] -0.063 | filanesib -0.07 | idasanutlin -0.052 | [6] 0.07 | lapatinib 0.057 | pictilisib 0.029

CNN3 (UniProt Q15417)
Sequence of UniProt Q15417 (Q15417 whole entry, looked up): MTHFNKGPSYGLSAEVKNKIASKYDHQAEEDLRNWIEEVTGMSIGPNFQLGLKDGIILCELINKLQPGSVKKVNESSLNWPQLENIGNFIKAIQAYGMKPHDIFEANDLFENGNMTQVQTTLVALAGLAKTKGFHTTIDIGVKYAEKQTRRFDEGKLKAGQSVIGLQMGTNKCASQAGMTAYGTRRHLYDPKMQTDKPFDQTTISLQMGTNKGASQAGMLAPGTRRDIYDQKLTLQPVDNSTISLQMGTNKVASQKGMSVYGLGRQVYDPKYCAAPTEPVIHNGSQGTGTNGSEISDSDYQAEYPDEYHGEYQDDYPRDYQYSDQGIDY
inactive: saracatinib 0.063 | sotrastaurin -0.122 | alvocidib -0.017 | Tubastatin A 0.02 | [1] 0.036 | defactinib -0.13 | rucaparib 0.048 | [2] 0.008 | encorafenib 0.009 | [3] 0 | filanesib -0.006 | zotarolimus 0.005 | idasanutlin -0.04 | alisertib -0.031 | [6] 0.111 | gefitinib 0.026 | [4] -0.026 | lapatinib -0.032 | pictilisib 0.04

COX17 (UniProt Q14061)
Sequence of UniProt Q14061 (Q14061 whole entry, looked up): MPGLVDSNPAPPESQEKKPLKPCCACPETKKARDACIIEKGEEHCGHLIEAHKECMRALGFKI
inactive: saracatinib -0.092 | sotrastaurin -0.023 | alvocidib -0.101 | Tubastatin A -0.113 | [1] -0.008 | defactinib -0.072 | [2] 0.023 | [3] 0.147 | [5] 0.183 | filanesib -0.059 | zotarolimus 0.034 | idasanutlin 0.059 | alisertib -0.112 | gefitinib -0.055 | [4] 0.02 | pictilisib 0.092

CENPE (UniProt Q02224)
inactive: saracatinib 0.318 | sotrastaurin -0.19 | alvocidib -0.385 | Tubastatin A 0.091 | [1] -0.277 | defactinib -0.056 | [2] 0.399 | [3] 0.198 | [5] -0.355 | filanesib 0.445 | zotarolimus 0.288 | idasanutlin -0.407 | [6] -0.068 | lapatinib 0.024 | pictilisib 0.048

CEP128 (UniProt Q6ZU80)
active: alisertib 0.677
inactive: saracatinib -0.092 | sotrastaurin -0.022 | alvocidib 0.033 | Tubastatin A 0.024 | defactinib 0.027 | rucaparib -0.306 | [2] -0.22 | encorafenib 0.061 | [3] 0.044 | [5] -0.269 | filanesib 0.031 | zotarolimus -0.101 | idasanutlin -0.103 | [6] 0.076 | [4] -0.381 | lapatinib -0.198

C22orf39 (UniProt Q6P5X5)
inactive: saracatinib 0.076 | sotrastaurin -0.028 | alvocidib 0.013 | Tubastatin A -0.013 | [1] 0.129 | [2] 0.056 | [5] 0.02 | filanesib -0.043 | zotarolimus -0.014 | idasanutlin 0.119 | alisertib -0.025 | [6] -0.344 | gefitinib 0.058 | [4] -0.006 | lapatinib 0.077

CRTC1 isoform 2 (UniProt Q6UUV9)
inactive: saracatinib -0.026 | sotrastaurin 0.011 | Tubastatin A -0.009 | [1] -0.101 | defactinib -0.021 | [2] -0.062 | [3] 0.009 | filanesib -0.002 | idasanutlin -0.021 | [6] 0.138 | lapatinib 0.028 | pictilisib -0.013
active: [5] -0.39

COX7C (UniProt P15954)
inactive: saracatinib 0.026 | sotrastaurin 0.028 | Tubastatin A 0.03 | [1] 0.007 | defactinib 0.031 | rucaparib 0.011 | [2] -0.054 | encorafenib -0.06 | [3] 0.047 | [5] 0.12 | filanesib 0.009 | idasanutlin 0.114 | alisertib -0.016 | [6] -0.069 | gefitinib 0.059 | [4] -0.053 | lapatinib 0.008 | pictilisib -0.288
